PubChem BioAssay (NCI)
The panel holds about 79,000 compounds, 15% with a hit somewhere; the sample as a whole holds those more often. Unmarked numbers belong to inactive results. The source made the active and inactive calls. Rule as the data show it: active = growth inhibition above about 70%; inactive = the rest. Where a SMILES comes first, the peptide text is derived from it. The star is where a group is joined. Boc = CC(C)(C)OC(=O)*

Legend:
[1] = NCI Yeast Anticancer Drug Screen. Data for the rad50 strain (AID 155);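 also: 0% = growth of vehicle-only cultures of the same strain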; details: S. cerevisiae rad50 strain growth inhibition; at 50.0 µM; stronger effect = higher value
Method in brief: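 Readout: growth inhibition relative to vehicle-treated cultures. Compound exposure was carried out in a genetically defined yeast strain deficient in DNA damage repair.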

[2] = NCI Yeast Anticancer Drug Screen. Data for the mec2-1 strain (AID 157); details: S. cerevisiae mec2-1 strain, at 50.0 µM, stronger effect = higher value
Method in brief: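 Test agents were screened against the mec2-1 yeast strain, with defined DNA repair or cell cycle alteration. Growth was scored as inhibition against vehicle-only controls.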

[3] = NCI Yeast Anticancer Drug Screen. Data for the sgs1 mgt1 strain (AID 161);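 also: 0% = growth of cultures given vehicle only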; details: S. cerevisiae sgs1 mgt1 strain, at 50.0 µM, stronger effect = higher value
Method in brief: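 Test agents were incubated with a DNA-repair-mutant yeast strain. Growth was then read and compared against vehicle-treated controls.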

[4] = NCI Yeast Anticancer Drug Screen. Data for the cln2 rad14 strain (AID 165);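 also: 0% = growth equal to vehicle treated cultures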; details: S. cerevisiae cln2 rad14 strain, at 50.0 µM, stronger effect = higher value
Method in brief: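 Growth of compound-exposed yeast (cln2 rad14 genotype) measured and expressed as inhibition relative to vehicle.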

[5] = NCI Yeast Anticancer Drug Screen. Data for the bub3 strain (AID 167); details: S. cerevisiae bub3 mutant strain, at 50.0 µM, stronger effect = higher value
Method in brief: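 Readout: yeast growth inhibition, expressed relative to vehicle-only wells. The test organism is a mutant strain from a panel with lesions in DNA repair or checkpoint genes.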

[6] = NCI Yeast Anticancer Drug Screen. Data for the mlh1 rad18 strain (AID 175); details: S. cerevisiae mlh1 rad18 strain growth inhibition; at 50.0 µM; stronger effect = higher value
Method in brief: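 In this whole-cell yeast screen, a strain with altered DNA damage repair is challenged with compound, and its growth is measured against matched vehicle-treated controls.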

Row | Compound | growth inhibition [1] | growth inhibition [2] [%] | growth inhibition [3] | growth inhibition [4] [%] | growth inhibition [5] | growth inhibition [6] [%]
1 | CCC(CC)c1ccc2ccccc2c1 | -22.2% | 1 | -11.6% | -19.6 | -6.55% | -11.4
2 | CCOC(=O)C(CC)N1C(=O)c2ccccc2S1(=O)=O (stereo not drawn) | -16.1% | -10.5 | -12.4% | 48.2 | 33.5% | -12.6
3 | O=c1c(SCc2ccc(Br)cc2)c(SCc2ccc(Br)cc2)cnn1-c1ccccc1 | 22.3% | 4.65 | 13.8% | 34 | 13.4% | 14.8
4 | CC(C)(C)C(=O)N1C(C(=O)O)Cc2ccccc2[C@@H]1Cc1ccccc1 (stereo partly drawn) | -6.9% | -7.25 | -16.1% | 22.5 | -11.1% | -29.5
5 | COc1cccc(NC(=S)NC(=O)c2ccccc2)c1 | 82% (active) | 60.8 | 96.2% (active) | 37 | 95.6% (active) | 45.7
6 | CC(C=O)C1CCCCC1 (stereo not drawn) | 9.15% | 10.1 | 0.6% | 7.4 | 8.95% | 5.6
7 | Cc1cc(=O)n(-c2ccc([N+](=O)[O-])cc2)c(C)c1C(=O)O | 3.25% | -2.4 | 4.85% | -0.15 | 7.9% | -1.65
8 | Cc1nc(N)c2c(ncn2C2OC(CO)C(O)C2O)n1 (stereo not drawn) | 9.35% | 1.85 | -5.3% | -8.8 | -9.15% | 14.6
9 | CCCc1cc(=O)[nH]c(=S)[nH]1 | 34.6% | -8.25 | 1.7% | 15.8 | 11.2% | 15.8
10 | C[n+]1cc(Br)c2ccccc2c1 | 4.05% | -6.25 | 3.4% | -13.2 | 1.4% | 3.45
11 | S=c1nc[nH]c2c1cnn2-c1ccccc1 | 5.6% | 19.6 | 54.4% | -13.2 | -7.3% | 40.2
12 | Fc1cccc(-c2nnc(-c3cccc(F)c3)o2)c1 | 12.7% | -10.1 | -6.9% | -38 | -2.65% | -4.85
13 | CS/C(=C/c1ccc2ccccc2[n+]1C)N1CCN(C)CC1 | -3.3% | -1.25 | -8.15% | -12.9 | -3% | -0.2
14 | COc1ccc(C2C(C)C(=O)C(C)C(c3ccc(OC)cc3)N2N=O)cc1 (stereo not drawn) | 3.15% | 6.4 | 15.6% | -1.2 | 26.6% | 32.8
15 | [O-]c1c[n+](-c2cc(Cl)ccc2Cl)no1 | 11.2% | 2.9 | -3.4% | 4.8 | -1.4% | 2.55
16 | O=C(CCN1CCOCC1)Nc1ccc(F)cc1F | -18.8% | 3.35 | -3.15% | 7.25 | -36.5% | -6.1
17 | OCC(O)C(O)C(OC1OC(CO)C(O)C(O)C1O)C(O)CO (stereo not drawn) | -1.05% | 37.8 | 26.9% | -2.2 | 13.8% | -3.2
18 | CC(=O)OCCOCNC(=S)N/N=C/c1cc([N+](=O)[O-])ccc1O | 25.9% | -2.75 | 15.6% | 42 | 10.7% | -0.05
19 | O=[N+]([O-])c1ccc(-n2cccc2)cc1 | -0.55% | 20 | -0.55% | 44.4 | -0.75% | -7.2

Row | Compound | growth inhibition [1] | growth inhibition [2] [%] | growth inhibition [3] | growth inhibition [4] [%] | growth inhibition [5] | growth inhibition [6] [%]
20 | CCN(CC)CC[n+]1ccc2c(C)c3[nH]c4ccccc4c3c(C)c2c1 | 37.8% | -2.65 | -4.1% | 3.3 | 31.3% | 15.9
21 | CC(C)(C)OC(=O)NC(Cc1ccc(O)cc1)C(=O)N1CCCC1C(=O)O (stereo not drawn) (Boc-Tyr-Pro-OH; configuration not given here) | -13% | -11.3 | -20.9% | -10.2 | -22.9% | -23.1
22 | CC(C)NC(=O)C1C2CCC(CC2)C1C(=O)NC(C)C (stereo not drawn) | 0.95% | 34.6 | -4% | -3.3 | 17.7% | 0.35
23 | CN(Cc1cnc2nc(N)nc(N)c2n1)c1ccc(C(=O)NC(CCC(=O)NC(CCC(=O)NC(CCC(=O)NC(CCC(=O)O)C(=O)O)C(=O)O)C(=O)O)C(=O)O)cc1 (stereo not drawn) | 42.8% | -19.8 | -35.9% | -26.1 | -41.6% | -12.5
24 | CSC1C(=O)Nc2ccccc21 (stereo not drawn) | -8.5% | -17.6 | 4.1% | -13.1 | -34.5% | -3
25 | CC1(O)CCC2(CCC(C)(O)CC2=O)C(=O)C1 (stereo not drawn) | -7.85% | -9.75 | -0.45% | -2.35 | -12.6% | -14.7
26 | Nc1nc(Cl)nc(Cl)n1 | -53.7% | -59.5 | -33% | 3.75 | -52.4% | -12.2
27 | C1CCC(C2CCCC[N-]2)[N-]C1.[Cl][Cu][Cl] (stereo not drawn) | 7.35% | 10.3 | 9.85% | 9.6 | -4.85% | 13.7
28 | OCCN(c1ccccc1)c1nc(N(CCO)c2ccccc2)nc(N(CCO)c2ccccc2)n1 | 2.7% | 8.8 | 32.5% | 7.75 | 29.9% | 1.7
29 | CC1(C)NC(=S)N(O)C1(C)C | 0.1% | -5.65 | -19.8% | -11.9 | 10.8% | -4.8
30 | COC(C(N)=O)c1ccccc1 (stereo not drawn) | -9.8% | -11.3 | -16.4% | -8 | 8.7% | -3.45
31 | CCN1CCCC(N)C1 (stereo not drawn) | -26.1% | -23.2 | -34.9% | 11.8 | -41.8% | -27.9
32 | CC(=O)NCc1cc(C)c(CBr)cc1CBr | -1.95% | -10.8 | -3.6% | 7.2 | 7.1% | 10.1
33 | COc1cc(/C=C/c2ccnnc2)cc(OC)c1OC | -9.2% | 15.3 | 16.8% | -0.35 | 15.3% | -34.6
34 | CCOC(=O)C(C)=P(c1ccccc1)(c1ccccc1)c1ccccc1 | -1.6% | -5.8 | -1% | -39.2 | -0.7% | -11.3
35 | O=C(Nc1ccn(C2OC(CO)C(O)C2O)c(=O)n1)Nc1ccn(C2OC(CO)C(O)C2O)c(=O)n1 (stereo not drawn) | 22.5% | -17.6 | -4.95% | -35.8 | -1.2% | 17.6
36 | Cc1cc(N(CCC#N)CCC#N)ccc1N=Nc1cc(Cl)ccc1Cl | 18.8% | 16.8 | -8.55% | 13.2 | 42% | 16.6
37 | CN(C)CCCCl | -16.1% | -3.05 | 8.75% | -26.8 | -15.5% | -17.3
38 | O=C(O)CCCCCCCCCCS(=O)(=O)CCO | 5.2% | 6.25 | 13.4% | 20.2 | 19.9% | -10
